The values that follow come from the supplement of paper PMC10646978.

What all share (details): modulator concentration 10 µM
Assay [1] concerns RAW-Dual (murine macrophage reporter line). The experiment in a line: NF-kB reporter (SEAP) activity fold change vs agonist alone; higher = enhanced NF-kB activity. Put shortly:
(§1)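 In 384-well plates holding 50 000 RAW-Dual murine macrophage reporter cells per well, compound at 10 μM final was pre-incubated for 1 hour at 37 °C, after which a PRR agonist was added overnight. Supernatant SEAP read with QUANTI-Blue at 620 nm absorbance reported NF-κB, and Lucia luciferase read with QUANTI-Luc luminescence reported IRF. Fold change values come from dividing each reporter signal by the mean of agonist-only control wells on the same plate, averaged over replicate plates with propagated errors.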

Assay [2] shares this test system. The experiment in a line: IRF reporter (Lucia luciferase) activity fold change vs agonist alone; higher = enhanced IRF activity. Put shortly:
as §1

Assay [3] has the same test system. Description: viability score (confluency relative to resting cells, overnight) (fraction); higher = more viable, active = viable (0.7 or more). Put shortly:
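RAW-Dual macrophages in 384-well plates were treated overnight with compound at 10 μM final. IncuCyte imaging recorded confluency, and IncuCyte software built two confluency masks across every imaged well. The viability score expresses confluency relative to resting cells and was judged against a cutoff, which a compound met only if both masks exceeded 70% of resting cells.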

Setting [4] is: agonist: CpG ODN 1826 0.5 ug/mL.

Molecules are shown by their SMILES. ± gives the standard deviation.

Regarding `CC(=NOCON=C(C)c1ccc(F)cc1F)c1ccc(F)cc1F`, the NF-kB reporter in assay [1] (setting [4]) stood at 0.843 ± 0.067; in assay [1] (agonist: LPS 0.1 ug/mL) it was 0.907 ± 0.062; in assay [1] (agonist: MPLA […]), 0.974 ± 0.086. Besides, the IRF reporter in assay [2] (agonist: 3'3'-cGAMP 10 ug/mL) was 0.991 ± 0.05; in assay [2] (agonist: LPS 0.1 ug/mL), 1.39 ± 0.085; in assay [2] (agonist: MPLA […]) it was 1.53 ± 0.15. Further, the viability score in assay [3] was 1 (active).
With `CCOC(=O)C1=C(C)NC(C)=C(C(=O)OCC)C1c1ccc(OC)cc1OC`, the NF-kB reporter stood at 1.01 ± 0.21 in assay [1] (setting [4]), 1.27 ± 0.12 in assay [1] (agonist: LPS 0.1 ug/mL) and 1.16 ± 0.18 in assay [1] (agonist: MPLA […]). Also, the IRF reporter in assay [2] (agonist: 3'3'-cGAMP 10 ug/mL) was 1.01 ± 0.033; in assay [2] (agonist: LPS 0.1 ug/mL), 1 ± 0.24; in assay [2] (agonist: MPLA […]), 1.25 ± 0.24. Moreover, the viability score in assay [3] is 1 (active).
As to `O=C(NC1CCN(c2ncnc3c2CCCC3)CC1)c1ccc(=O)[nH]c1`, the NF-kB reporter came to 1.09 ± 0.13 in assay [1] (setting [4]), 1.09 ± 0.11 in assay [1] (agonist: LPS 0.1 ug/mL) and 0.949 ± 0.057 in assay [1] (agonist: MPLA […]). Moreover, the IRF reporter is 0.957 ± 0.096 in assay [2] (agonist: 3'3'-cGAMP 10 ug/mL), 1.24 ± 0.11 in assay [2] (agonist: LPS 0.1 ug/mL) and 1.07 ± 0.1 in assay [2] (agonist: MPLA […]). Moreover, in assay [3], the viability score was 1.02 (active).
On to `COC(C)(CNC(=O)c1cc2ccccc2[nH]1)c1ccccc1F` (stereo unspecified), for which the NF-kB reporter in assay [1] (setting [4]) was 0.825 ± 0.035; in assay [1] (agonist: LPS 0.1 ug/mL) it was 0.96 ± 0.081; in assay [1] (agonist: MPLA […]) it was 1.06 ± 0.057. The IRF reporter in assay [2] (agonist: 3'3'-cGAMP 10 ug/mL) turned out to be 0.944 ± 0.063; in assay [2] (agonist: LPS 0.1 ug/mL), 1.01 ± 0.17; in assay [2] (agonist: MPLA […]), 1.11 ± 0.22. Further, the viability score in assay [3] is 0.94 (active).
`CC(=O)c1c(C(C)=O)c(C)n(-c2ccccc2N)c1C`: the NF-kB reporter in assay [1] (setting [4]) was determined as 1.04 ± 0.081; in assay [1] (agonist: LPS 0.1 ug/mL), 0.992 ± 0.1; in assay [1] (agonist: MPLA […]), 1.01 ± 0.1. Besides, the IRF reporter turned out to be 0.983 ± 0.069 in assay [2] (agonist: 3'3'-cGAMP 10 ug/mL), 1.3 ± 0.21 in assay [2] (agonist: LPS 0.1 ug/mL) and 1.43 ± 0.35 in assay [2] (agonist: MPLA […]). In addition, in assay [3], the viability score was 1.01 (active).
As for `COc1ccc(OCCSc2nc3ccccc3n2CCO)cc1`, the NF-kB reporter in assay [1] (setting [4]) was determined as 1.01 ± 0.094; in assay [1] (agonist: LPS 0.1 ug/mL), 1.09 ± 0.12; in assay [1] (agonist: MPLA […]), 1.09 ± 0.031. Also, the IRF reporter amounted to 1.35 ± 0.55 in assay [2] (agonist: 3'3'-cGAMP 10 ug/mL), 1 ± 0.063 in assay [2] (agonist: LPS 0.1 ug/mL) and 1.05 ± 0.14 in assay [2] (agonist: MPLA […]). Also, the viability score in assay [3] is 0.992 (active).
`O=C1CN(CCC2=CCCCC2)C2CS(=O)(=O)CC2N1c1ccc(Cl)cc1` (stereo unspecified): the values for the NF-kB reporter in assay [1] (setting [4]), in assay [1] (agonist: LPS 0.1 ug/mL) and in assay [1] (agonist: MPLA […]) were 1.01 ± 0.12, 1.07 ± 0.089 and 0.849 ± 0.071, respectively. In addition, the IRF reporter in assay [2] (agonist: 3'3'-cGAMP 10 ug/mL) is 0.786 ± 0.051; in assay [2] (agonist: LPS 0.1 ug/mL) it was 0.892 ± 0.078; in assay [2] (agonist: MPLA […]) it was 1 ± 0.13. Further, the viability score in assay [3] is 1.01 (active).
Consider `CC(=O)C1=C(C)OC2(O)c3ccccc3C(=O)C12O` (stereo unspecified), for which the NF-kB reporter is 0.903 ± 0.11 in assay [1] (setting [4]), 0.947 ± 0.089 in assay [1] (agonist: LPS 0.1 ug/mL) and 1.23 ± 0.13 in assay [1] (agonist: MPLA […]). In addition, the IRF reporter in assay [2] (agonist: 3'3'-cGAMP 10 ug/mL) was found to be 0.831 ± 0.029; in assay [2] (agonist: LPS 0.1 ug/mL), 1.02 ± 0.18; in assay [2] (agonist: MPLA […]), 0.824 ± 0.12. Besides, the viability score in assay [3] was 0.945 (active).
In the case of `CC(C)(C)NCC(=O)Nc1ccc(S(N)(=O)=O)cc1`, the NF-kB reporter in assay [1] (setting [4]) amounted to 0.762 ± 0.061; in assay [1] (agonist: LPS 0.1 ug/mL) it was 0.821 ± 0.064; in assay [1] (agonist: MPLA […]) it was 1.06 ± 0.091. The IRF reporter in assay [2] (agonist: 3'3'-cGAMP 10 ug/mL) worked out at 1.02 ± 0.049; in assay [2] (agonist: LPS 0.1 ug/mL), 1.52 ± 0.098; in assay [2] (agonist: MPLA […]) it was 1.7 ± 0.2. The viability score in assay [3] was 0.997 (active).
For `COc1cc2nc(N3CCN(C(=O)c4ccco4)CC3)nc(N)c2cc1OC` [Prestw-947], the figures for the NF-kB reporter in assay [1] (setting [4]), in assay [1] (agonist: LPS 0.1 ug/mL) and in assay [1] (agonist: MPLA […]) were 0.258 ± 0.041, 1.09 ± 0.083 and 1.14 ± 0.11, respectively. The IRF reporter worked out at 1.59 ± 0.049 in assay [2] (agonist: 3'3'-cGAMP 10 ug/mL), 1.28 ± 0.18 in assay [2] (agonist: LPS 0.1 ug/mL) and 1.48 ± 0.33 in assay [2] (agonist: MPLA […]). Moreover, the viability score in assay [3] was 0.971 (active).
`Clc1ccc(C2C=C(c3ccccc3)Nc3ncnn32)cc1` (stereo unspecified): the NF-kB reporter in assay [1] (setting [4]) came to 1.08 ± 0.11; in assay [1] (agonist: LPS 0.1 ug/mL), 0.939 ± 0.091; in assay [1] (agonist: MPLA […]), 0.986 ± 0.057. Moreover, the IRF reporter was 0.886 ± 0.17 in assay [2] (agonist: 3'3'-cGAMP 10 ug/mL), 1.1 ± 0.097 in assay [2] (agonist: LPS 0.1 ug/mL) and 0.945 ± 0.062 in assay [2] (agonist: MPLA […]). Besides, the viability score in assay [3] was 1 (active).
With `Cc1cc(OCc2nc(-c3ccc(Cl)cc3Cl)no2)ccc1Br`, the NF-kB reporter in assay [1] (setting [4]) came to 1.03 ± 0.17; in assay [1] (agonist: LPS 0.1 ug/mL) it was 0.988 ± 0.12; in assay [1] (agonist: MPLA […]), 1.63 ± 0.8. The IRF reporter in assay [2] (agonist: 3'3'-cGAMP 10 ug/mL) was determined as 0.984 ± 0.039; in assay [2] (agonist: LPS 0.1 ug/mL), 1.15 ± 0.13; in assay [2] (agonist: MPLA […]), 1.15 ± 0.21. Also, in assay [3], the viability score was 1.01 (active).
With `CCCOc1ccc(C=C2SC(N3CCN(c4ccccc4C)CC3)=NC2=O)cc1`, the NF-kB reporter is 1.06 ± 0.079 in assay [1] (setting [4]), 0.989 ± 0.078 in assay [1] (agonist: LPS 0.1 ug/mL) and 0.975 ± 0.061 in assay [1] (agonist: MPLA […]). Further, the values for the IRF reporter in assay [2] (agonist: 3'3'-cGAMP 10 ug/mL), in assay [2] (agonist: LPS 0.1 ug/mL) and in assay [2] (agonist: MPLA […]) were 0.954 ± 0.049, 0.988 ± 0.051 and 0.968 ± 0.14, respectively. Moreover, the viability score in assay [3] was 1 (active).
